PubChem BioAssay AID1259418 (Broad Institute, 2018)
Screen size: about 3,400 compounds; about 840 (25%) were called active. Inconclusive results (about 11%) are left out. The list is a sample of the results. Results with a measured potency or affinity are listed apart. A number with no mark means an inactive call.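 The calls were made as follows: active = fitted half-maximal concentration of signal decrease at or below twice the sample's top tested concentration; inconclusive = flat curve between -70 and -30 percent, or poor fit; inactive = flat within 30 percent, signal rise, or potency above limit.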

Assay: T. gondii growth inhibition with IFN-gamma, dose response, cell-based, ME49Luc, HeLa, luciferase, 72 h (AID 1259418)
Conditions: T. gondii ME49Luc in IFN-y HeLa, hits give low values, -100% = high-dose IFN-γ control wells; at 19.5 µM unless noted

Compound	max activity
COc1ccc(-c2nc(Cn3nnc(-c4nc(-c5ccccc5Cl)no4)c3C)c(C)o2)cc1	-7.3% [at 1.35 µM]
CCCCc1ccc(Nc2ncnc3c2cnn3-c2ccccc2)cc1	-7.99% [at 0.68 µM]
COc1ccc(NC(=O)CN2CCC3(CC2)N=C(c2ccc(F)cc2)C(=O)N3)cc1Cl	-24% [at 0.16 µM]
CCc1nc(OCC(=O)Nc2ccccc2CC)c2ccccc2n1	28.5%
O=C(CC1CCCC1)Nc1ccc2c(c1)CCC(=O)N2	12.2%
Cc1oc(-c2cccc(Cl)c2)nc1Cn1nnc(-c2nc(-c3ccccn3)no2)c1C	-10.2% [at 5 µM]
COc1ccc(C(=O)N2CCC3(CC2)Nc2cc(F)ccc2-n2cccc23)cc1	-22% [at 0.16 µM]
COc1ccc(-c2ccc(C3[C@@H]4CN(C(=O)c5cnccn5)C[C@H]3N4)cc2)cc1 (some centres undefined)	10.5% [at 10 µM]
COc1ccccc1-c1ccc(C2[C@@H]3CN(C(=O)c4ccncc4)C[C@H]2N3)cc1 (some centres undefined)	32.2%
CCOC(=O)CSc1nc(NCc2ccc(OC)cc2)c2ccccc2n1	20.1% [at 10 µM]
Cc1ccc2c(c1C)-n1cccc1C1(CCN(C(=O)Cc3ccc(F)cc3)CC1)N2	11.4% [at 0.68 µM]
O=C(Nc1cncc(-c2nc3ccccc3o2)c1)c1cccc(Cl)c1	14.2% [at 0.16 µM]
COc1ccc(S(=O)(=O)N2CCCCN3[C@H](C2)[C@@H](c2ccc(C#CCC(C)C)cc2)[C@@H]3CO)cc1	177% [at 10 µM]
Cc1cccc(NC(=O)N2CCc3nc(-c4ccccc4)sc3C2)c1	-11.3% [at 0.35 µM]
CCOc1ccc(CC(=O)Nc2ccc(-c3nc(-c4ccccc4)co3)cc2)cc1OCC	30.5% [at 10 µM]
Cc1ccc(NC(=O)CN2CCC3(CC2)N=C(c2ccc(F)cc2)C(=O)N3)cc1C	-13.8% [at 1.35 µM]
COc1ccccc1-c1nc(Cn2nnc(-c3nc(-c4ccc(C(F)(F)F)cc4)no3)c2C)c(C)o1	8.9%
COc1cccc(NC(=O)Nc2ccc(-c3nc(-c4ccccc4)co3)cc2)c1	66.2%
C=CCO[C@@H]1CCN(c2cc(OC)ncn2)[C@H]1Cc1cnn(C)c1	25.2%
CC=Cc1ccc2n(c1=O)C[C@H]1[C@H](CO)[C@@H](C(=O)Nc3ccc(-c4ccccc4)cc3)[C@@H]2N1C(=O)CC (mixture of isomers)	25.5%
Clc1cccc(CSc2nc(NCCc3ccccc3)c3ccccc3n2)c1	-7.56% [at 0.16 µM]
Clc1ccc(CNc2nc(SCc3ccc(Cl)cc3)nc3ccccc23)cc1	7.58% [at 2.6 µM]

Compound	max activity
Clc1ccc(CSc2nc(NCCc3ccccc3)c3ccccc3n2)cc1	29.6% [at 2.6 µM]
COc1ccc(CCNc2nc(SCc3cccc(F)c3)nc3ccccc23)cc1OC	12% [at 5 µM]
COc1ccc(CNc2nc(SCc3ccccc3Cl)nc3ccccc23)cc1	17.2%
Clc1ccc(CSc2nc(NCc3ccccc3)c3ccccc3n2)cc1	30.6% [at 2.6 µM]
Cc1cccc(-c2nc(Cn3nnc(-c4nc(-c5ccc(Cl)cc5)no4)c3C)c(C)o2)c1	25.6%
O=C(NCCc1csc(-c2ccccc2)n1)C1CCN(C(=O)CCc2ccccc2)CC1	-11.1%
CCCCC[C@H](CC(=O)NO)C(=O)N[C@H](C(=O)N1CCC[C@H]1CO)C(C)C	15.6%
CCOc1ccccc1-c1nc(Cn2c(=O)c3c(C)cc(C)nc3n(-c3ccccc3)c2=O)c(C)o1	5.33% [at 0.16 µM]
CC[C@H](C(=O)N1CCCC[C@H]1C(=O)O[C@H](CCc1ccc(OC)c(OC)c1)c1cccc(OCC(=O)NCCNC(=O)COc2cccc([C@@H](CCc3ccc(OC)c(OC)c3)OC(=O)[C@@H]3CCCCN3C(=O)[C@@H](CC)c3cc(OC)c(OC)c(OC)c3)c2)c1)c1cc(OC)c(OC)c(OC)c1	-14% [at 5 µM]
Cc1ccc(C)c(-c2coc(-c3ccc(NC(=O)NC4CCCCC4)cc3)n2)c1	6.93% [at 0.16 µM]
N#Cc1cccc(-c2ccc3c(c2)[C@H]2[C@H](CCN2Cc2ccc4c(c2)OCO4)[C@@H](CO)N3)c1	21.2% [at 10 µM]
N#Cc1cccc(-c2ccc3c(c2)[C@H]2[C@H](CCN2Cc2ccc4c(c2)OCO4)[C@H](CO)N3)c1	17.9% [at 10 µM]
CCCC#Cc1ccc([C@@H]2[C@H]3CN(C(=O)Nc4cccc(F)c4)CC(=O)N3[C@H]2CO)cc1	7.32% [at 0.16 µM]
C/C=C/c1ccc([C@@H]2[C@@H](CO)N3C(=O)CN(C(=O)Nc4cccc(OC)c4)C[C@@H]23)cc1	27% [at 10 µM]
C/C=C/c1ccc([C@H]2[C@H]3CN(C(=O)Nc4cccc(OC)c4)CC(=O)N3[C@H]2CO)cc1	-12% [at 21 µM]
CC(C)CC(=O)N1CCC(C(=O)NCCc2csc(-c3cccs3)n2)CC1	7.82%
Cc1ccc(C)c(-c2coc(-c3ccc(NC(=O)Nc4ccc5c(c4)OCO5)cc3)n2)c1	81.1%
CCc1nc(OCC(=O)Nc2cccc(C)c2)c2ccccc2n1	-9.62% [at 1.35 µM]
Cc1cccc(OCC(=O)N2CSC[C@@H]2C(=O)NCCc2csc(-c3ccccc3)n2)c1	-20.7% [at 0.68 µM]
Cc1ccc2c(c1C)-n1cccc1C1(CCN(C(=O)c3c(F)cccc3F)CC1)N2	-8.13% [at 0.16 µM]
NC(=O)C1(N2CCCCC2)CCN(c2ncc(NC(=O)c3cccs3)cc2C(=O)O)CC1	8.78% [at 0.16 µM]
CSc1cccc(NC(=O)Nc2ccc(-c3nc(-c4ccc(C)cc4)co3)cc2)c1	26.9%
